These entries were drawn from the full list.
aSyn UTR act – Activators working through SNCA 5'UTR binding (MLPCN); alpha-synuclein 5'UTR reporter, activators screen; actives 7.1% (n = 300,000); activity score, % (tested at 7.5 µM), hits read low; AID 1814; in the data active = activity score below about -60%
An asterisk follows results filed as active.

SMILES	aSyn UTR act
Oc1ccccc1/C=C/c1noc(-c2ccccc2O)n1	-218*
CCC1SC(=NC(=O)c2ccc(Cl)c(Cl)c2)NC1=O (stereo not given)	-76*
O=C(CSc1nnc(-c2ccc(O)cc2)o1)Nc1ccccc1Br	-132*
O=C(NC1CCCC1)c1cc2ccccc2o1	-107*
c1ccc(-n2ncc3c(NCC4CCCO4)ncnc32)cc1 (stereo not given)	-132*
COc1ccc(CCNC(=O)c2coc(=O)c(Br)c2)cc1	-63*
Cc1ccc(S(=O)(=O)Oc2ccc(C)cc2/C=N/N=C2\NC(=O)C(C)S2)cc1 (stereo not given)	-66*
Cc1ccc(-c2nc(NCC3CCCO3)sc2C)cc1 (stereo not given)	-94*
CC1(C)Cc2c(sc3nc(N/N=C/c4ccccc4)[nH]c(=O)c23)CO1	-78*
FC(F)(F)c1cnc2c(-c3ccccc3)n[nH]c2c1	-130*
O=c1cc(-c2ccccc2)oc2ccc(O)cc12	-90*
O=C(CSc1nc(-c2ccc(F)cc2)cs1)NCCN1C(=O)CSC1=O	-62*
O=C(/C=C/c1ccc(Cl)c(Cl)c1)Nc1cccnc1	-102*
Cc1ccc(C(=O)OCC(=O)c2c[nH]c3ccccc23)cc1	-147*
Cn1c(N)c(C(=O)Nc2cccc(Cl)c2)c(=O)n(C)c1=O	-76*
CCCCN(CC)CCCNC(=O)c1cc2c(=O)n(CC)c3ccccc3c2s1	-321*
Cc1ccc(C)c(OCc2cc(C(=O)N3CCN(c4ccccc4)CC3)no2)c1	-115*
O=C(N/N=C1\CCc2ccccc21)c1ccccc1Cl	-129*
CN(C)c1ccc(/C=C2\CCCCC2=O)cc1	-104*
c1ccc(-c2cccc(-c3ccccn3)n2)nc1	77
NNc1nc2c(-c3ccc(F)cc3)nnn2c2ccccc12	-141*
C=CCNC(=O)c1ccc(CN(c2ccc(OCC)cc2)S(=O)(=O)c2ccc(C)cc2)cc1	-93*
Cc1cc(C)cc(NC(=O)N2CCc3ccccc3C2)c1	-111*
Oc1ccc(/C=N/Nc2ncnc3c2ncn3Cc2ccccc2)cc1O	-67*
CCN(CC)C(=O)Oc1ccc2c(c1)O/C(=C\c1ccco1)C2=O	-116*
SMILES	aSyn UTR act
O=C(CCS(=O)(=O)c1cccs1)N1CCCC1	-124*
O=c1[nH]c(Cc2cccs2)nc2scc(-c3ccc(Cl)cc3)c12	-77*
CC[n+]1c(/C=C/N(C)c2ccccc2)n(-c2ccccc2)c2ccc(-c3nc4ccccc4s3)cc21	120
COc1ccccc1-n1cnc2cc(NCc3cccs3)ccc21	55
CC(C)CCNc1nnnc2c1sc1nc(N3CCOCC3)c3c(c12)CC(C)(C)SC3	60
CCN=c1scc(-c2ccco2)n1/N=C/c1ccc(OC)c(O)c1	-228*
Fc1ccccc1/C=N/n1cc(-c2ccccc2)[nH]c1=S	-85*
O=C(Nc1ccccc1)c1ccc(OC(=O)c2ccccc2)cc1	-63*
Cc1nn(C)cc1/C=C/C(=O)c1ccccc1	-110*
CCOc1ccc(/C=C(/NC(=O)c2ccc(Cl)cc2)C(=O)O)cc1OCC	-86*
COC(=O)c1ccccc1NC(=O)c1cccc(COc2ccccc2Cl)c1	-505*
N/C(=N\OC(=O)c1ccc(Br)cc1)c1cccc([N+](=O)[O-])c1	-179*
Nc1ccc(Oc2cc(N)cc(Oc3ccccc3)c2)cc1	-173*
COc1ccc2c(c1)CCc1c(C(=O)N(C)c3ccccc3)noc1-2	-132*
O=C(c1cc(COc2c(F)cccc2F)on1)N1CCC(c2ccccc2F)C1 (stereo not given)	-125*
C[C@@H]1CC=C[C@H]2[C@H]1C(=O)N(Cc1ccccc1)[C@H]2c1ccc(-c2cc3ccccc3s2)cc1F	-138*
Oc1cccc(C(Nc2nccs2)c2ccc3cccnc3c2O)c1 (stereo not given)	132
Cc1ccc(NC(=O)c2ccc3nc[nH]c3c2)nc1	-96*
Cc1ccc2nc(-c3ccccc3O)c(Nc3ccc4c(c3)OCCO4)n2c1	-65*
N#Cc1c(/N=C/N2CCOCC2)sc2c1CCCCC2	-122*
CCSc1nnc(NC(=O)c2cc3c(s2)CCCC3)s1	-187*
CCCOc1ccc(/C=N/NC(=O)CSc2ccccn2)cc1OC	-77*
Fc1ccc(CSc2nc3ncccc3[nH]2)cc1	-105*
Cc1cc2nc(-c3ccc(SCc4ccccc4C#N)nc3)[nH]c2cc1C	-78*
O=c1c2ccccc2nnn1CSc1nc2ccccc2[nH]1	-173*
SMILES	aSyn UTR act
Cc1nc2ccc(NC(=O)Cc3ccsc3)cc2s1	-108*
O=C1c2cccc3c(N4CCCCC4)ccc(c23)C(=O)N1c1cccc(O)c1	-78*
Cc1ccc2nc(NC(=O)CSCC(=O)OCC(=O)c3ccccc3)sc2c1	62
CN1CCN(CCCOc2ccc(-c3ccccc3)cc2)CC1	-63*
COc1ccccc1C(=O)Nc1nnc(-c2ccc(F)cc2)s1	-132*
COc1ccccc1-c1cnn2c(NC3CCCC3)cc(C)nc12	-182*
CC(C)c1ccc(NC(=S)Nc2ccc3cn[nH]c3c2)cc1	-94*
Cc1cc(C)n(CC(O)COc2ccc3ccccc3c2)n1 (stereo not given)	-114*
O=C(Cc1cccs1)NCc1ccc2c(c1)OCO2	-65*
COCCNC(=O)CSc1nc2ccc(N3CCOCC3)cc2c(=O)n1Cc1ccc(OC)cc1	-80*
COc1ccc(CC(=O)Nc2ccc(-c3cn4ccccc4n3)cc2)cc1	-124*
O=C(Nc1ccccc1Cl)c1ccc2nc(N3CCOCC3)sc2c1	-99*
O=C(Cn1nnc(-c2ccccc2F)n1)N1CCCCC1	-120*
CN1CCN(c2ccc(-c3cccc(NC(=O)COc4ccc(Cl)cc4)c3)nn2)CC1	-131*
Cc1ccc(NC(=O)c2c(C(F)(F)F)nn(C)c2SCc2cccc(C(F)(F)F)c2)cc1C	-102*
N/C(=N\OC(=O)c1cccc2ccccc12)c1ccccn1	102
COc1ccc(NC(=O)C2CCCN(c3ncccn3)C2)cc1 (stereo not given)	-75*
CCN1CCN(Cc2ccc(NC(=O)Nc3ccc(SC)cc3)cc2)CC1	-103*
O=C(NCCCN1CCOCC1)c1cc(-c2cccs2)on1	-152*
Cc1cc(C)c(C#N)c(SCC(=O)Nc2nonc2N)n1	-87*
CC(=O)Nc1nc(-c2ccc3ccccc3c2)cs1	-143*
O=S(=O)(c1ccc(Cl)cc1)N1c2ccccc2Oc2nc3ccccc3nc21	-96*
COc1ccccc1CNC(=O)Cc1ccccc1	-77*
CCOc1ccc(-c2c(=O)n(OCc3nc4ccccc4[nH]3)c3ccccc3[n+]2[O-])cc1	-112*
COc1ccc(Oc2c(Cl)cnn(-c3ccc(Cl)c(Cl)c3)c2=O)cc1	73
SMILES	aSyn UTR act
CCN(CC)c1ccc(NC(=O)Nc2ccccc2)cc1	-137*
CC(C)(C)C(=O)Nc1nc2c(s1)CN(Cc1ccccc1)CC2	-92*
CC1CCCC(C)N1/N=C/C=C/c1ccccc1[N+](=O)[O-] (stereo not given)	-133*
CC(=O)n1cc(N(C(=O)CCl)c2ccccc2)c2ccccc21	106
CSc1ccc(/C=N/NC(=O)c2sccc2C)cc1	-89*
O=C(Nc1ccccc1F)C(=O)Nc1cccc2ccccc12	-119*
CCCc1ccc2oc(C(=O)NCc3nnc(C)o3)c(C)c2c1	-128*
O=C(NCc1ccco1)c1noc2c1CCCCC2	-77*
Brc1ccccc1OCCCCn1cnc2ccccc21	-138*
COC(=O)c1ccc(COC(=O)CCC(=O)c2cccs2)cc1	-84*
O=C(Nc1ccc(SC(F)F)cc1)c1ccc(F)cc1	-163*
O=C(NC(=S)Nc1ccc(O)cc1)c1ccccc1Cl	-161*
COc1ccc(/C=C/C(=O)NC2CCCCCC2)cc1S(=O)(=O)N1CCOCC1	-75*
O=C(C[n+]1ccc(C(=O)N/N=C/c2ccc(OCc3ccccc3)cc2)cc1)c1ccccc1	-138*
O=C(Nc1ccc(F)cc1)c1ccc2nsnc2c1	-175*
Cc1nc2ccccn2c1C(=O)N/N=C/c1ccc([N+](=O)[O-])o1	-81*

Source: PubChem (Broad Institute)
